# In PubChem BioAssay:
# Values without a mark were called inactive. Some of the results follow. Activity calls are given as the source filed them.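 The calls were made as follows, unless noted: active = mean inhibition over 43.08%, the solvent-only control mean plus 3 SD; inactive = the rest.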
# Columns and labels:
# [1] = target: Nuclear receptor coactivator 3 (Homo sapiens) (UniProt Q9Y6Q9); assay: SRC3 coactivator transcriptional activity inhibitors, confirmation, cell-based, luminescence, quadruplicate (AID 588792); conditions: HEK293 GAL4-SRC3 luciferase reporter, at 3.6 µM, stronger effect = higher value;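 also: 0% = DMSO treated cells and 100% = gossypol at 36 µM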
# Nuclear receptor coactivator 3 (Homo sapiens), sequence (Q9Y6Q9 whole entry, looked up, the tested form may be a part): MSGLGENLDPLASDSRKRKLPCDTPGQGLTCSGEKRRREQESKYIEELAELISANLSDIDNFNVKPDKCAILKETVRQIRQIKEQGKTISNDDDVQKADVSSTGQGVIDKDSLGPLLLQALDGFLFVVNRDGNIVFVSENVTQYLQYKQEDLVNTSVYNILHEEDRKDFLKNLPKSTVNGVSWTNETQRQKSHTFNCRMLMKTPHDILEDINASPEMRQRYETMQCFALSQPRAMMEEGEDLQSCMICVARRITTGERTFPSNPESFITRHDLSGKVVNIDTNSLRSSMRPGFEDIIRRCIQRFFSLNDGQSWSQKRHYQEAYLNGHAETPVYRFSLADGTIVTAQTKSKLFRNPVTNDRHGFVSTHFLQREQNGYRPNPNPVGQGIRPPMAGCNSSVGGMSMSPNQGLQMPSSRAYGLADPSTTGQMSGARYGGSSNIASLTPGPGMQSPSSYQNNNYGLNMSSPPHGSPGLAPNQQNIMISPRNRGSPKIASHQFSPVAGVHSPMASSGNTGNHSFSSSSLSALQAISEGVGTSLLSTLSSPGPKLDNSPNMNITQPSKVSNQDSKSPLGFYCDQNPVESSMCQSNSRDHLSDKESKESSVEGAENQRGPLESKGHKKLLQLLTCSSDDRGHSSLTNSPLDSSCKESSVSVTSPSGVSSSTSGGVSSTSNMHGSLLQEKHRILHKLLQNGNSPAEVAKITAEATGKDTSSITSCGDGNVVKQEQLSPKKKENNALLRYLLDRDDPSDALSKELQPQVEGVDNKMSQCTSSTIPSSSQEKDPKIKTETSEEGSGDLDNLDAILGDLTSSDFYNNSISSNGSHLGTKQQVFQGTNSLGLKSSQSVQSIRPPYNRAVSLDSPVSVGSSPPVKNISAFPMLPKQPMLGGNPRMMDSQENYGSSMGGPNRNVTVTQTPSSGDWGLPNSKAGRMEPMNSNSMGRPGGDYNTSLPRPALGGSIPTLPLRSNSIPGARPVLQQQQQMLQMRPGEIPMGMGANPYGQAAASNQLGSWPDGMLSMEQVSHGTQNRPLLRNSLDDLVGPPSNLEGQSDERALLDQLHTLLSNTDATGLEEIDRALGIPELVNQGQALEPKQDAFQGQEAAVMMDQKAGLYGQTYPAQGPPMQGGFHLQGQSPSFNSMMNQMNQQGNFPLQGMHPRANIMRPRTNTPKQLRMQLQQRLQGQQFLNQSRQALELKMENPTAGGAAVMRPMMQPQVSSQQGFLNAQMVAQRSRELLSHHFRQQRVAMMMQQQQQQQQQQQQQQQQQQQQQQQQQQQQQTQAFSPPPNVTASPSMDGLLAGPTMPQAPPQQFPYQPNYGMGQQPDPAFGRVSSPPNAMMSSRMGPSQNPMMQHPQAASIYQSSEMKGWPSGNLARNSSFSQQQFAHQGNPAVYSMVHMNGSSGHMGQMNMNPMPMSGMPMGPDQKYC
# [2] = test system: transactivating tegument protein VP16 (Human herpesvirus 1), Gal4-VP16 luciferase reporter; assay: VP16 transactivation inhibitors, counter-screen for SRC3 inhibitor project, cell-based, luminescence, high throughput (AID 588794; in the data active = inhibition above about 30%); conditions: mammalian cells, VP16-driven luciferase reporter luminescence; at 3.6 µM; stronger effect = higher value
# [3] = target: Nuclear receptor coactivator 1 (Homo sapiens) (UniProt Q15788); assay: SRC1 coactivator transcriptional activity inhibitors, confirmation, cell-based, luminescence, quadruplicate (AID 588820;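 active = mean inhibition above 46.68%, the untreated control wells mean plus 3 SD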;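 also: 0% = DMSO wells and 100% = gossypol 36 µM treated wells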); conditions: HEK293 GAL4-SRC1 luciferase reporter, at 3.6 µM, stronger effect = higher value
# Nuclear receptor coactivator 1 (Homo sapiens), sequence (Q15788 whole entry, looked up, the tested form may be a part): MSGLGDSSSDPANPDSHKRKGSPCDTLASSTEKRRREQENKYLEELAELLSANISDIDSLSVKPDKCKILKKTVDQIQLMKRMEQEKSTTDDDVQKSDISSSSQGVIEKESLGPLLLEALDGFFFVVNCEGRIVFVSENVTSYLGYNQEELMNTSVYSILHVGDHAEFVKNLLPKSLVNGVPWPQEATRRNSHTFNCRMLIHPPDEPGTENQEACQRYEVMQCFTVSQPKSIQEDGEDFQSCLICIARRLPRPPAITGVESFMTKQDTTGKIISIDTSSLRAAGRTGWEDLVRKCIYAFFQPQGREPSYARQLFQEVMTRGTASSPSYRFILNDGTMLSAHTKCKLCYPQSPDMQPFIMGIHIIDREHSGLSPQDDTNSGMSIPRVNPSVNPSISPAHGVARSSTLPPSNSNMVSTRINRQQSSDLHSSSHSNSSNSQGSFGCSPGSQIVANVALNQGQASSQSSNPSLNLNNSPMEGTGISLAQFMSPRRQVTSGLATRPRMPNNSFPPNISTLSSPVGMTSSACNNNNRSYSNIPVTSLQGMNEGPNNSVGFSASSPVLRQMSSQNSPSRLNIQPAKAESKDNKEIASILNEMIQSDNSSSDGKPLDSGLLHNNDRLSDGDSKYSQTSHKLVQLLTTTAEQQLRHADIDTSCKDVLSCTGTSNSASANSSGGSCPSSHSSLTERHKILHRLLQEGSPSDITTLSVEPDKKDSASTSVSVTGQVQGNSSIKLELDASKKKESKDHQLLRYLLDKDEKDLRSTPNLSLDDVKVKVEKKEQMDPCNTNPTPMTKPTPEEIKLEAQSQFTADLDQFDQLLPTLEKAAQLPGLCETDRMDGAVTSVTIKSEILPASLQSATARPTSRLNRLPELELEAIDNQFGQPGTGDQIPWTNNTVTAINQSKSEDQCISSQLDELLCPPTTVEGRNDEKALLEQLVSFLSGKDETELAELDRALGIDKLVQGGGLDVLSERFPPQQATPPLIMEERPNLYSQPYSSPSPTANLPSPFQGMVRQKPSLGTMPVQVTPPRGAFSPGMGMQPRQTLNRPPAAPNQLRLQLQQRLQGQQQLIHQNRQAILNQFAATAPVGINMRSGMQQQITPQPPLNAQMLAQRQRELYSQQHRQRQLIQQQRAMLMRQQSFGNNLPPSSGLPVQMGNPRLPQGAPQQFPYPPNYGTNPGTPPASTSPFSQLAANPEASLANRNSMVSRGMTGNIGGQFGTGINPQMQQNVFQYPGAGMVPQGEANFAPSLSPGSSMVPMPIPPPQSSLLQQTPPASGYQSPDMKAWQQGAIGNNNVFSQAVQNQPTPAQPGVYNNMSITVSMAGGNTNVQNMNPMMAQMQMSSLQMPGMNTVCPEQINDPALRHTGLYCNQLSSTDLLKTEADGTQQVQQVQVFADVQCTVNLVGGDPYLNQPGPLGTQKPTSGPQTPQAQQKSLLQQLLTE
# [4] = VP16 transactivation inhibitors, counter-screen for SRC1 inhibitor project, cell-based, luminescence, high throughput (AID 588824; in the data active = inhibition above about 25%); conditions: cell-based VP16 transactivation luciferase luminescence; at 3.6 µM; stronger effect = higher value
# [5] = StAR promoter reporter inhibitors, counter-screen for LRH-1 inverse agonist project, cell-based, luminescence, high throughput (AID 651611; in the data active = inhibition above about 28%); conditions: StAR promoter luciferase reporter counterscreen, at 3.6 µM, stronger effect = higher value
# [6] = target: Nuclear receptor subfamily 5 group A member 2 (Homo sapiens) (UniProt O00482); assay: LRH-1 (NR5A2) inverse agonists, retest, confirmation, cell-based, luminescence (AID 651613; in the data active = inhibition above about 42%;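 also: HEK293T cells co-transfected with LRH-1 and StAR promoter luciferase reporter; 0% = vehicle wells and 100% = parental cells lacking receptor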); conditions: cell-based LRH-1 luciferase reporter, inverse agonism; at 3.6 µM; stronger effect = higher value
# Nuclear receptor subfamily 5 group A member 2 (Homo sapiens), sequence (O00482 whole entry, looked up): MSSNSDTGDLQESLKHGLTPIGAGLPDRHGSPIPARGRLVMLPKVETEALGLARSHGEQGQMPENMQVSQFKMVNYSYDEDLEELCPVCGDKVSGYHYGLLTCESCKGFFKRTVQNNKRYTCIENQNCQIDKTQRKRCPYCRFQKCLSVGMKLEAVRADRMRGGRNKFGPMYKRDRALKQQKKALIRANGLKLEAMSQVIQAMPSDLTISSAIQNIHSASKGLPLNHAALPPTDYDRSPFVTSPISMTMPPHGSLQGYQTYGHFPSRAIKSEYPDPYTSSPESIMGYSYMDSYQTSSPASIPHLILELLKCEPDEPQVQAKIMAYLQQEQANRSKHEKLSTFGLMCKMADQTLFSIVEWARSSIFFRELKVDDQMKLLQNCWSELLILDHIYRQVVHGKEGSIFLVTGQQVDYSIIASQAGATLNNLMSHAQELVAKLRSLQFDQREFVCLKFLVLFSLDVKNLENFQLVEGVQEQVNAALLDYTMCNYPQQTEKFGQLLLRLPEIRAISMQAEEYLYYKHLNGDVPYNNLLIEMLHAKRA
# [7] = target: Steroidogenic factor 1 (Homo sapiens) (UniProt Q13285); assay: SF1 (NR5A1) inverse agonists, counter-screen for LRH-1 inverse agonist project, cell-based, luminescence, high throughput (AID 651614; in the data active = inhibition above about 44%;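 also: cells cotransfected with StAR promoter reporter and SF1 expression vector; 0% = vehicle on cells with receptor and 100% = vehicle on cells lacking receptor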); conditions: cell-based SF1 luciferase reporter, at 3.6 µM, stronger effect = higher value
# Steroidogenic factor 1 (Homo sapiens), sequence (Q13285 whole entry, looked up, the tested form may be a part): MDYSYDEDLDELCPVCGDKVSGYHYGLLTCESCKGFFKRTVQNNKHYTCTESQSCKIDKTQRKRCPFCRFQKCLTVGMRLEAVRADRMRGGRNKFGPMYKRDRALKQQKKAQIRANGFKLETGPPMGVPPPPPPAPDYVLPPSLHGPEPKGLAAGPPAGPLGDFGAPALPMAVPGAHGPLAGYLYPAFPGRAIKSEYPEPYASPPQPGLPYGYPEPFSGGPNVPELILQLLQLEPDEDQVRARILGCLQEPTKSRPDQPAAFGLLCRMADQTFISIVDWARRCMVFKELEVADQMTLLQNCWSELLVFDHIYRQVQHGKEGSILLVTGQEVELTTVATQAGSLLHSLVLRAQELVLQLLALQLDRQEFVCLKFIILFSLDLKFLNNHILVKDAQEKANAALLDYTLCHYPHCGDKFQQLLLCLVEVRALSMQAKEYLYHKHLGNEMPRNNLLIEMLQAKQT
# [8] = VP16 transactivation reporter inhibitors, counter-screen for LRH-1 inverse agonist project, cell-based, luminescence, high throughput (AID 651615; in the data active = inhibition above about 33%); conditions: Gal4-VP16 luciferase reporter cells, at 3.6 µM, stronger effect = higher value
# [9] = test system: transactivating tegument protein VP16 (Human herpesvirus 1); assay: VP16 transactivation reporter inhibitors, counter-screen for SRC2 inhibitor project, cell-based, luminescence, single concentration (AID 652007; in the data active = inhibition above about 36%); conditions: cell-based VP16 transactivation luciferase reporter, at 8.9 µM, stronger effect = higher value
# [10] = target: Nuclear receptor coactivator 2 (Homo sapiens) (UniProt Q15596); assay: SRC2 coactivator transcriptional activity inhibitors, confirmation, cell-based, luminescence, HEK293, triplicate (AID 652008;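 active = mean inhibition above 46.5%, the solvent-only control mean plus 3 SD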;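 also: 0% = DMSO-treated cells and 100% = Gossypol at 36 µM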); conditions: HEK293 GAL4-SRC2 luciferase reporter, at 8.9 µM, stronger effect = higher value
# [11] = Gal4-VP16 luciferase reporter inhibitors, counter-screen for COUP-TFII antagonist project, cell-based, luminescence, HEK293 (AID 687007; in the data active = inhibition above about 13%); conditions: at 8.5 µM, stronger effect = higher value
# [12] = target: COUP transcription factor 2 (Homo sapiens) (UniProt P24468); assay: NR2F2 transcriptional activity inhibitors, confirmation, cell-based, luciferase reporter, HEK293, triplicate (AID 687008;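 active = mean inhibition over three repeats above a set limit taken from the earlier primary screen, cut at about 38% in these data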;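 also: 100% = cells given the luciferase reporter alone without the COUP-TF2 vector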); conditions: HEK293 NGFI-A luciferase reporter, luminescence; at 8.5 µM; stronger effect = higher value
# COUP transcription factor 2 (Homo sapiens), sequence (P24468 whole entry, looked up): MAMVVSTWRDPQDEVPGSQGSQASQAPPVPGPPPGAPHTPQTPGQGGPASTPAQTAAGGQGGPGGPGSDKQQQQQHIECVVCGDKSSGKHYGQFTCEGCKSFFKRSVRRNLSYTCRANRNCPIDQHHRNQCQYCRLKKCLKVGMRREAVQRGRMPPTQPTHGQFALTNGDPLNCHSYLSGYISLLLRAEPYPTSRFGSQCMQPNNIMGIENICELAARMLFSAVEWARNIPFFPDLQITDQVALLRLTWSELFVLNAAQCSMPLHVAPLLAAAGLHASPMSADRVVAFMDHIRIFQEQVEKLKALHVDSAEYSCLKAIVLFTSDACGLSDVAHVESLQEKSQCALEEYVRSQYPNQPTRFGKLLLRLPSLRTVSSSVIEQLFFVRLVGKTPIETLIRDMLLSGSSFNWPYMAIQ
Structure (SMILES),inhibition [1],inhibition [2],inhibition [3],inhibition [4],inhibition [5],inhibition [6],inhibition [7],inhibition [8],inhibition [9],inhibition [10],inhibition [11],inhibition [12]
O=c1[nH]c2ccccc2n1C1CCN(C(c2cccc3ccccc23)c2nnnn2Cc2ccccc2)CC1 (stereo not given),13.1%,8.16%,-24.4%,-4.89%,53.6% (active),18.9%,28.4%,9.13%,–,–,–,–
Clc1ccc(C[n+]2c(-c3ccccc3)cc(-c3ccccc3)cc2-c2ccccc2)cc1,83.5% (active),66% (active),53.1% (active),73.6% (active),70.8% (active),110% (active),89.8% (active),94% (active),–,–,–,–
O=c1[nH]c2ccccc2n1C1CCN(C(c2cccc3ccccc23)c2nnnn2-c2ccc3c(c2)OCCO3)CC1 (stereo not given),33.8%,12.5%,-29.6%,10.9%,57.5% (active),27.6%,44% (active),27.7%,–,–,–,–
Nc1ncnc2c1ccn2[C@@H]1O[C@H](CO)[C@@H](O)[C@H]1O,93.6% (active),89.5% (active),53.4% (active),86.8% (active),90.9% (active),107% (active),94.2% (active),93.6% (active),55.5% (active),58.3% (active),–,–
COc1ccc(-n2nnnc2C(c2cc3ccccc3o2)N2CCC(n3c(=O)[nH]c4ccccc43)CC2)cc1 (stereo not given),-5.69%,5.58%,0.21%,6.66%,39.6% (active),36.4%,45.7% (active),35.3% (active),49.7% (active),22.9%,–,–
O=[N+]([O-])c1ccc(N(CCO)CCO)c2c1no[n+]2[O-],52.6% (active),27.8%,29.1%,14.5%,70.7% (active),76.2% (active),74.4% (active),28.9%,29.9%,56.3% (active),–,–
CC12CCC3C(CCC4(O)CC(O)CCC34C=NO)C1(O)CCC2C1=COC(=O)C1 (stereo not given),94.5% (active),84.4% (active),61.1% (active),82.2% (active),96.3% (active),110% (active),98.2% (active),89.2% (active),54.3% (active),29.4%,–,–
CCOc1ccc(-c2cc(C)[n+](CCc3ccc(OC)c(OC)c3)c(-c3ccc(OCC)cc3)c2)cc1,53.6% (active),69.7% (active),60% (active),73.4% (active),70% (active),104% (active),92.3% (active),85.4% (active),–,–,–,–
C[C@]12CC[C@H](O)C[C@H]1CC[C@@H]1[C@@H]2C[C@@H](O)[C@]2(C)[C@@H](C3=CC(=O)OC3)CC[C@]12O,88.8% (active),65.8% (active),13.8%,65.4% (active),94.8% (active),107% (active),96% (active),77.7% (active),–,–,–,–
O=C(Nc1ccc(OC(=O)N2CCCCC2)cc1)N1CCOCC1,24.1%,1.46%,9.87%,-2.66%,29.4% (active),19.7%,37.9%,14.3%,35%,68.5% (active),–,–
CC1CCOC(=O)C=CC=CC(=O)OC2CC3OC4C5OC5(C)C(O)CC4(COC(=O)C1O)C2(C)C31CO1 (stereo not given),98.8% (active),97.3% (active),97.2% (active),97.1% (active),–,–,–,–,80.4% (active),75.2% (active),–,–
C[C@H]1C[C@@H](C)C(=O)[C@@H]([C@H](O)CC2CC(=O)NC(=O)C2)C1,96.7% (active),92.3% (active),82.3% (active),91.3% (active),–,110% (active),97.9% (active),–,63.2% (active),62.9% (active),–,–
O=C(c1ccccc1)C(CN1CCCC1)c1ccccc1 (stereo not given),19.4%,33.5% (active),10.9%,39.2% (active),–,–,–,–,27%,68.3% (active),–,–
CCOc1ccc(-c2cc(C)[n+](CCN(CC)CC)c(-c3ccc(OCC)cc3)c2)cc1,68.1% (active),80.8% (active),67.7% (active),81.7% (active),73.6% (active),105% (active),93.8% (active),90% (active),–,–,19.5% (active),62% (active)
C=C1C(=O)O[C@@H]2C[C@@H](C)[C@@H]3C=CC(=O)[C@@]3(C)[C@@H](OC(=O)CC(=O)O[C@H]3[C@@H]4C(=C)C(=O)O[C@@H]4C[C@@H](C)[C@@H]4C=CC(=O)[C@]43C)[C@H]12,97.5% (active),96% (active),91.3% (active),95.7% (active),94.5% (active),106% (active),97.1% (active),94.5% (active),96% (active),99% (active),–,–
